TGFb SMAD3 inh: qHTS for Inhibitors of TGF-b; HepG2 CAGA-GFP TGF-b/SMAD3 reporter, GFP fluorescence, 18 h; TGF-beta stimulated, 500 pg/mL final; Potency, µM (top dose mostly 46.1 µM), inactives show at the highest dose activity, negative = inhibition, actives largely listed as inhibitors; AID 588855, 2011; actives 1.2% (n = 410,000); note: % is set by controls: 0 for no effect and ±100 for the full control effect; nearly all actives have a fitted effect of over 65% in size
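First, reporter cells (HEPG2 CAGA-GFP) rested 2 h at 37 degrees C. Next, compounds were pinned in and TGF-beta added to 500 pg/mL final. After 18 h, GFP was imaged per cell and summed per well.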
ATXN2 expr inh: Primary qHTS for Inhibitors of ATXN expression; HEK-293 ATXN2-luciferase reporter, luminescence, 24 h; Potency, µM (highest dose often 57 µM), without a hit: at the top dose activity change, negative = inhibition, usual class: inhibitors; actives 0.72% (n = 360,000); note: % is set by controls: 0 for no effect and ±100 for the full control effect; nearly all actives have a fitted effect of over 55% in size
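qHTS (up to 57 uM final) was run with 24 h compound exposure of reporter cells at 37 °C. Each well was multiplexed: SteadyGlo luminescence measured ATXN2-luciferase expression after a fluorogenic Gly-Phe-AFC viability readout (25 uM final).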
HT1080-NT tox: qHTS for induction of synthetic lethality in tumor cells producing 2HG: qHTS for the HT-1080-NT fibrosarcoma cell line | HT-1080-NT fibrosarcoma viability, CellTiter-Glo ATP luminescence, 48 h | Potency, µM (titrated, usually from 46.1 µM), for the others: at the top dose activity, negative = less viability, actives largely listed as cytotoxic | actives 1.6% (n = 360,000) | AID 686970, 2013;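 note: NT is the 2HG producing partner of a matched IDH1 knockdown line; 0% = DMSO-treated cells and -100% = media-only wells without cells; nearly all actives have a fitted effect of over 55% in size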
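Toxicity toward the 2HG-producing NT line was scored as %Activity, normalised to DMSO and no-cell wells, from CellTiter-Glo luminescence after 48 hours' treatment.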
HepG2 tox: qHTS for Inhibitors of TGF-b: Cytotox Counterscreen; HepG2 CAGA-GFP viability, ATP luminescence, 18 h; Potency, µM (titrated, usually from 46.1 µM), for inactives: top-dose activity change, negative = cytotoxicity, hits mostly cytotoxic; actives 0.76% (n = 410,000)
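HepG2 CAGA-GFP cells (1000/well, DMEM with 1% FBS) received compound, then TGF-beta at 500 pg/mL final, and were incubated 18 hours at 37 degrees C. Viability was read by CellTiter-Glo luminescence. Media-only wells were set as complete cell-killing and DMSO as no toxicity.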
HT1080 IDH1KD tx: qHTS for induction of synthetic lethality in tumor cells producing 2HG: qHTS for the HT-1080-IDH1KD cell line; AID 686971, 2013; Potency, µM (highest dose often 46.1 µM), for inactives: top-dose activity, negative = toxicity, hits mostly cytotoxic; actives 2% (n = 360,000); HT-1080 IDH1 knockdown viability, ATP luminescence, 48 h;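 note: 0% = DMSO wells and -100% = cell-free medium wells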
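Cytotoxicity counter-line: IDH1KD HT-1080, 48 h, CellTiter-Glo. Curves classed by r2, magnitude and activity.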
ATXN viability: Viability Counterscreen for Primary qHTS for Inhibitors of ATXN expression | S2 cells (HEK-293 line with an ATXN2-luciferase reporter) viability, CellTiter-Fluor protease fluorescence, 24 h | Potency, µM (top dose mostly 56.7 µM), hits mostly cytotoxic | actives 0.49% (n = 400,000); note: nearly all actives have a fitted effect of over 40% in size
Numbers without * were called inactive; i = inactive; ? = inconclusive; / = not tested or not shown; ! = not active in a repeat. Most compounds without a hit are left out; they make up all but 3.8% or so of the library. Calls come from the whole dose curve; as a rule, active = well fitted curve in the direction sought with a large enough effect; inconclusive = small, poorly fitted or top-dose-only effect, or another doubt; inactive = no such curve, though single readings can be large; an effect the other way counts as inactive or inconclusive. Potency is the fitted concentration of half-maximal effect.

SMILES	TGFb SMAD3 inh	ATXN2 expr inh	HT1080-NT tox	HepG2 tox	HT1080 IDH1KD tx	ATXN viability
Cc1c2oc3c(C)ccc(C(=O)NC4C(=O)NC(C(C)C)C(=O)N5CCCC5C(=O)N(C)CC(=O)N(C)C(C(C)C)C(=O)OC4C)c3nc-2c(C(=O)NC2C(=O)NC(C(C)C)C(=O)N3CCCC3C(=O)N(C)CC(=O)N(C)C(C(C)C)C(=O)OC2C)c(N)c1=O (stereo not drawn)	/	0.0004µM*	/	/	/	/
CC(C)(C)C(=O)CSc1n[nH]c(-c2ccccc2)n1	0%	/	/	-2%	/	/
CC(C)CN(C)c1ccc(/C=C2\C=Cc3ccccc32)cc1	-18%	/	/	-46%	/	/
Cc1ccnc2ccc(N)cc12	-10%	/	/	-29%	/	/
C[C@H](CO)N1C[C@H](C)[C@@H](CN(C)Cc2ccc(Oc3ccccc3)cc2)Oc2cc(Br)ccc2S1(=O)=O	13µM*	-2%	?	-40%	?	?
CCCOC(=O)c1cccc(Nc2nc(-c3cccnc3)nc3ccccc23)c1	18µM*	?	26µM*	16µM*	?	/
OC[C@@H]1[C@@H](c2ccc(Cl)cc2)C(c2ccccc2)=NN1c1ccccc1	?	?	?	-116%	?	/
N/C(=N\N=Cc1ccc2c(c1)OCO2)NN=Cc1ccc2c(c1)OCO2	?	0%	-12%	-42%	?	30µM*
COC(=O)c1ccc2c(=O)n(CCCCCC(=O)NC(C)C)c(=O)[nH]c2c1	25µM*!	-22%	-13%	-23%	24%	i
Cc1c(NS(=O)(=O)c2cccs2)cccc1-c1nc2cccnc2s1	?	/	?	-11%	2%	i
Cc1ccccc1Nc1nc(N)c(C(=O)c2ccccc2Cl)s1	/	/	/	-40%	/	/
CCN(CC)S(=O)(=O)c1ccc2c(c1)N(CC(=O)Nc1cccc(C#N)c1)C(=O)CO2	/	/	/	-1%	/	/
O=C(COc1ccccc1C(=O)Nc1ccccc1)Nc1ccc(-c2ccccc2)cc1	1%	/	/	4%	/	/
Cc1cccc(N2CCN(S(=O)(=O)c3cc(-c4cc(C)no4)ccc3C)CC2C)c1 (stereo not drawn)	-3%	-24%	?	-35%	4.6µM*	i
Cc1cc(N2CCN(Cc3nc(-c4ccc(Cl)cc4)oc3C)CC2)cc(C)n1	?	?	21µM*	-29%	21µM*	i
CCOc1ccc(S(=O)(=O)N2CCOCC2)cc1NC(=O)CSCc1ccc(C)cc1	-5%	/	8.2µM*	-8%	?	?
CCc1nc2ccc(C(=O)Nc3cc(-c4ccccc4)ccc3OC)cn2c1N(C)CCCc1ccccc1	5%	-10%	?	-33%	?	i
Cc1ccc(C(=O)Nc2ncc(Cc3ccc(F)cc3)s2)o1	13%	54%	-9%	4%	?	?
CN(C)S(=O)(=O)c1cccc(NC(=O)COc2ccc(C(=O)c3ccccc3)cc2)c1	-33%	-38%	?	22µM*	?	i
CC(=C(CCOC(=O)C(C)C)SSC(CCOC(=O)C(C)C)=C(C)N(C=O)Cc1cnc(C)nc1N)N(C=O)Cc1cnc(C)nc1N	/	-15%	/	/	/	i
Cc1ccc(CNC(=O)c2ccc([N+](=O)[O-])o2)cc1	-18%	1%	?	14µM*	?	?
CC(C)CNC(=S)NNC(=O)c1csc2c1CCCC2	?	-20%	8.9µM*	-31%	?	i
O=C(CS(=O)(=O)Cc1ccccc1)Nc1nc2c(s1)CCCC2	?	-1%	1%	2%	14%	i
O=C(COC(=O)/C=C/c1ccccc1)Nc1ccc(Cl)cn1	-16%	-13%	3%	-8%	3%	i
Cc1ccccc1C(C(=O)NC1CCCCC1)N(C(=O)CNc1ccc(C#N)cc1)c1cccc(F)c1 (stereo not drawn)	/	3%	/	/	/	/
SMILES	TGFb SMAD3 inh	ATXN2 expr inh	HT1080-NT tox	HepG2 tox	HT1080 IDH1KD tx	ATXN viability
Oc1ccc(/C=N/NC(=S)NCc2ccco2)cc1	3%	1%	10%	1%	14%	?
COc1ccc(Nc2cc(C)nc3ccc(C)cc23)cc1	-23%	/	-20%	-40%	-3%	?
O=C(Nc1ccc(Cl)c(C(F)(F)F)c1)C1Cc2c(-c3ccccc3)ccnc2O1 (stereo not drawn)	14µM*	-25%	?	11µM*	?	?
CCOC(=O)CCCc1ccc(/C(C)=N/NC(=S)NC)cc1	-9%	/	6%	-9%	7%	?
COCCN(Cc1cc2cc(C)c(C)cc2nc1Cl)C(=O)Nc1ccccc1	-1%	-3%	-16%	-17%	-1%	i
CC(=O)c1cccc([N+](=O)[O-])c1	3%	3%	3%	-8%	16%	i
CN(C)S(=O)(=O)c1cccc(NC(=O)CSc2cccc3cccnc23)c1	?	?	18µM*	16µM*	?	/
CCOC(=O)c1c(CN2CCN(C)CC2)n(C)c2cc(Br)c(OC)cc12	14%	-24%	?	11µM*	?	i
C[C@@H]1CN([C@H](C)CO)C(=O)c2cc(NC(=O)Nc3ccc(C(F)(F)F)cc3)ccc2O[C@H]1CN(C)Cc1ccc(Cl)c(Cl)c1	11µM*	?	?	-111%	?	13µM*
Cc1cc(N/N=C2/CCCc3ccccc32)nc2ccccc12	16µM*	-3%	?	11µM*	-19%	?
COC(=O)c1ccc2c(=O)n(CCCCCC(=O)NCc3ccccc3)c(=O)[nH]c2c1	10%	0%	4%	-4%	2%	i
CCOC(=O)c1cccc(NS(=O)(=O)c2ccc3[nH]c4c(c3c2)CCCC4)c1	14µM*	?	/	-53%	/	?

High-throughput results deposited in PubChem BioAssay by National Center for Advancing Translational Sciences (NCATS).
